Reference: PubChem BioAssay (Tox21)
Active and inactive are the calls of the source. Calls follow the shape of the full dose curve.
% is scaled to controls: 0 for no effect and ±100 for the full control effect; potency is read from the fitted curve at half-maximal effect.

These compounds were tested against Gonadotropin-releasing hormone receptor (Homo sapiens) (UniProt P30968) (assay: Human gonadotropin-releasing hormone receptor (GnRHR) small molecule agonists, calcium flux assay in GnRHR-HEK293 cells (AID 1920063; also: nearly all actives have a fitted effect of over 35% in size)). Conditions: calcium flux fluorescence, agonist mode; series mostly up to 57.6 µM; activity change: at the top concentration.
Chain of Gonadotropin-releasing hormone receptor (Homo sapiens) (P30968 whole entry, looked up): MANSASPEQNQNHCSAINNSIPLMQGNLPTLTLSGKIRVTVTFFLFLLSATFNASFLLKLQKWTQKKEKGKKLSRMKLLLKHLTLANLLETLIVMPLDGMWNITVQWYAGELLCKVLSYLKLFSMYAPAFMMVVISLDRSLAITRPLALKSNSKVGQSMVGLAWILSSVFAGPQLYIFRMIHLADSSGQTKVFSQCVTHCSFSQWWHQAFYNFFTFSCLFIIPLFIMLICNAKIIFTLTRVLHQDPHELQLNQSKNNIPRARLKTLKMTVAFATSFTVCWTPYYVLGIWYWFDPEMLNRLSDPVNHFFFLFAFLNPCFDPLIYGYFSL
From the text: National Center for Advancing Translational Sciences [NCATS]
Division of Preclinical Innovation [DPI]
U.S. Environmental Protection Agency [EPA]
National Institutes of Environmental Health Sciences [NIEHS]
National Toxicology Program [NTP]
U.S. Food and Drug Administration [FDA]
Gonadotropin-releasing hormone receptor (GnRHR) is a G-protein-coupled receptor (GPCR) and acts (through phospholipase C) to increase intracellular inositol trisphosphate and then release intracellular calcium stores. Cell-based GnRHR-Hek293 calcium influx assay is using HEK293 cells that have been genetically engineered to express the human GnRHR, which activity can be measured by calcium signaling. A compound/drug can activate (agonist) GnRHR that can be monitored by levels of intracellular calcium.
GnRHR-HEK293 cells developed by Codex Corp contain human GnRHR reporter gene, which was stably integrated into HEK 293 cells. The compound activation can be detected by fluorescence intensity via calcium flux assay. This cell line has been used to screen the Tox21 10K compound library to identify GnRHR agonists.
GnRHR-Hek293 cells were dispensed at 1500cells/4uL/well in 1536-well black wall/clear bottom plates using a multidrop dispenser. After the assay plates were incubated at a 37 C/5% CO2 incubator for 18 hours, 4 uL of Calcium Dye Solution was added to each well. The plates were incubated at 37 C for 1 hour. For agonist mode, 23 nL of compounds dissolved in DMSO, positive controls or DMSO only was transferred to the assay plate by a pin tool station. The fluorescence intensity in the plates was measured using FDSS 7000EX kinetic plate reader with a filter set of Ex/Em=480/540 for 3 min at 1 sec intervals. Each test compound was measured at 15 concentrations and in triplicates.
`CC(=O)NCCCS(=O)(=O)O` was tested, and the Potency was 15 µM (active).
With `O=C(O)c1ccccc1C(=O)OCc1ccccc1` the “activity change” value was -0.216% (inactive).
In the case of `C/C(CC(C)C)=N\O`, the “activity change” value is reported as -0.893% (inactive).
With `CCCCCCCCCCCCSCCOCCO` the “activity change” value was 0.157% [at 26.4 µM, active compounds read high] (inactive).
For `CCSCC`, the “activity change” value was -2.03% (inactive).
With `S=C([S-])NCCNC(=S)[S-].S=C([S-])NCCNC(=S)[S-].[Mn+2].[Zn+2]` the “activity change” value was 7.71% [at 26.4 µM, active compounds read high] (inactive).
In the case of `NC(=O)c1c(Cl)cccc1Cl`, the “activity change” value is reported as -0.678% (inactive).
For `COc1cc(C(C)=O)ccc1OCCCN1CCC(c2noc3cc(F)ccc23)CC1`, the “activity change” value was 3.22% [at 26.4 µM, active compounds read high] (inactive).
For `C=C(C)C(=O)OCCCCCCCCCC`, the “activity change” value was -2.17% (inactive).
In the case of `C=C(C)CS(=O)(=O)O`, the “activity change” value is reported as -1.2% (inactive).
For `O=C(Nc1cccc([N+](=O)[O-])c1)c1cc2ccccc2cc1O`, the “activity change” value was 12.8% (inactive).
`CC/C=C\C/C=C\C/C=C\CCCCCCCC(=O)OC` was tested, and the “activity change” value was 3.52% (inactive).
For `CN1[C@@H]2CC(OC(=O)[C@H](CO)c3ccccc3)C[C@H]1[C@@H]1O[C@@H]12` (stereo not given in full), the Potency was “inactive”.
`CCC1OCC(COc2ccc(Oc3ccccc3)cc2)O1` (stereo not given) was tested, and the “activity change” value was -0.118% (inactive).
With `C[C@@H](O)[C@H]1C(=O)N2C(C(=O)O)=C(S[C@@H]3CN[C@H](CNS(N)(=O)=O)C3)[C@H](C)[C@H]12` the “activity change” value was -0.869% [at 26.4 µM, active compounds read high] (inactive).
For `COc1ccc(-c2nc3ccc(C4=NNC(=O)CC4C)cc3[nH]2)cc1` (stereo not given), the “activity change” value was -0.789% [at 26.4 µM, active compounds read high] (inactive).
In the case of `Cc1cc2nc3ccc(=[N+](C)C)cc-3sc2cc1N`, the “activity change” value is reported as -1.54% [at 26.4 µM, active compounds read high] (inactive).
`Cc1cc(C(=C2C=CC(=Nc3ccc(S(=O)(=O)O)cc3S(=O)(=O)O)C=C2)c2ccc(Nc3ccc(S(=O)(=O)O)cc3)cc2)ccc1N` was tested, and the “activity change” value was 0.959% [at 26.4 µM, active compounds read high] (inactive).
For `C[C@@]12CCC[C@H]1[C@@H]1CC[C@H]3C[C@@H](O)CC[C@]3(C)[C@H]1CC2`, the “activity change” value was 0.738% [at 26.4 µM, active compounds read high] (inactive).
`OC/C(Br)=C(\Br)CO` was tested, and the “activity change” value was 0.519% (inactive).
In the case of `CCCCCOC(=O)CCCCC`, the “activity change” value is reported as 0.31% (inactive).
With `O=C1c2ccccc2C(=O)N1CCc1noc(-c2ccc(CN3CCCCCC3)s2)n1` the “activity change” value was 9.37% (inactive).
`CN1CCC(=C2c3ccccc3CCc3cccnc32)CC1` was tested, and the “activity change” value was -0.0596% [at 26.4 µM, active compounds read high] (inactive).
In the case of `CCN1CCOCC1`, the “activity change” value is reported as 1.21% (inactive).
With `OCCN1CCN(CCO)CC1` the “activity change” value was 0.936% (inactive).
In the case of `CCN[C@H]1C[C@H](C)S(=O)(=O)c2sc(S(N)(=O)=O)cc21`, the “activity change” value is reported as -0.518% [at 26.4 µM, active compounds read high] (inactive).
For `C[C@]12C(=O)OC(=O)[C@H]1[C@H]1C=C[C@@H]2C1`, the “activity change” value was 0.732% (inactive).
In the case of `Cc1ccccn1`, the “activity change” value is reported as 0.478% (inactive).
`CCCCC1C(=O)N(c2ccccc2)N(c2ccc(O)cc2)C1=O` (stereo not given) was tested, and the “activity change” value was -0.15% [at 26.4 µM, active compounds read high] (inactive).
`N#C/C(=C1/SC[C@@H](c2ccc(Cl)cc2Cl)S1)n1ccnc1` was tested, and the “activity change” value was -1.05% [at 26.4 µM, active compounds read high] (inactive).
For `COc1cc2ncnc(Nc3cccc(Cl)c3)c2cc1OC`, the activity change was -1.73% [at 11.8 µM, active compounds read high] (inactive).
In the case of `CCCCCCC(O)CCCCCCCCCCC(=O)O` (stereo not given), the Potency is reported as “inactive”.
`CCCC[N+](C)(CCCC)CCCC` was tested, and the “activity change” value was -0.0104% (inactive).
With `CCCCCCCCCCC=O` the “activity change” value was -2.18% (inactive).
With `C=CC(=O)[O-].C=CC(=O)[O-].[Zn+2]` the “activity change” value was 0.165% (inactive).
With `CCOC(=O)CC(=O)C(=O)OCC` the “activity change” value was 1.5% (inactive).
For `O=C1CCC(=O)N1Cl`, the “activity change” value was 0.576% (inactive).
For `Cc1c(Cl)cccc1Cl`, the “activity change” value was -0.0262% (inactive).
For `Cc1ccc2c(c1)CCCN2`, the “activity change” value was -0.462% (inactive).
For `COC(=O)C1=C(C)NC(C)=C(C(=O)OCC(C)=O)C1c1ccccc1[N+](=O)[O-]` (stereo not given), the “activity change” value was 6.82% [at 26.4 µM, active compounds read high] (inactive).
